Publication PMC4336329 (PLoS ONE, 2015)
Among all 310,000 compounds or so, about 14,000 (4.5%) showed an effect of 50% or more. The effect is printed as a negative number. Only a selection was taken, and strong results are over-represented in it overall.

Biological target: human ether-à-go-go-related gene (hERG) potassium channel (human, UniProt Q12809)
Assay: primary screen, population patch clamp on CHO cells stably expressing hERG; higher = less effect of the substance
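Further: peak tail current of the secondary pulse compared with the same well before compound.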

Chain of human ether-à-go-go-related gene (hERG) potassium channel (Q12809 whole entry, looked up): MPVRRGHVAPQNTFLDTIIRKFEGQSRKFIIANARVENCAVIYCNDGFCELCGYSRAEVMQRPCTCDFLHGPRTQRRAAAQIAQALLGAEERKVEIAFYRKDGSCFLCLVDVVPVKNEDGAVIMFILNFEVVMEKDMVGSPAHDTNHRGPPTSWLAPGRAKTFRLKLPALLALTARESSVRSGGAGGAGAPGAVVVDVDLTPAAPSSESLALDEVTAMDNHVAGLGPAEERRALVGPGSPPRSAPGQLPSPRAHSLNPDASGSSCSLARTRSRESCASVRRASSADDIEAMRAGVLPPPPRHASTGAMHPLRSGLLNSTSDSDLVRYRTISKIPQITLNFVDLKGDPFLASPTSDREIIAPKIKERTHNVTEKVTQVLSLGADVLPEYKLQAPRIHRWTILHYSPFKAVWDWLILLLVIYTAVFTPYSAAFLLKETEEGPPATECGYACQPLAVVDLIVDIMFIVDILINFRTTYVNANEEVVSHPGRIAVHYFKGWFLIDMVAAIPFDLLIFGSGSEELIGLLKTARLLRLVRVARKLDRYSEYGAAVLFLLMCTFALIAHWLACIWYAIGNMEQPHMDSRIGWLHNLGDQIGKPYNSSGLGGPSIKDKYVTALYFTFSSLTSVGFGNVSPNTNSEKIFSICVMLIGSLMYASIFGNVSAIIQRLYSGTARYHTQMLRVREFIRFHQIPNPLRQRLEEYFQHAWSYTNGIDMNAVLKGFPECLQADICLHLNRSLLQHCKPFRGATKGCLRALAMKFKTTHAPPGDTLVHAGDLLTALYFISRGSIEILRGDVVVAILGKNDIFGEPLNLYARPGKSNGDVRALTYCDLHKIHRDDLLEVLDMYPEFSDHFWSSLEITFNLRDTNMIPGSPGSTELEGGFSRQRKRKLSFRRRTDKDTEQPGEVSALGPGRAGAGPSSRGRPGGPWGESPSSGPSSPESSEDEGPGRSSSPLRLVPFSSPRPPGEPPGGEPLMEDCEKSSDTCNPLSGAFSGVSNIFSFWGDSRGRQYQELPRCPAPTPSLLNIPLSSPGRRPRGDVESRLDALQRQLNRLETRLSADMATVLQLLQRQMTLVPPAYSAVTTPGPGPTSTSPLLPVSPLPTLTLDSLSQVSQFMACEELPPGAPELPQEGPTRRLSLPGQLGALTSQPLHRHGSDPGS

SMILES | hERG current change (%, negative = inhibition) at 10uM
COc1ccc(CC(=O)NC(C)CCc2ccccc2)cc1OC (stereo not shown) | 8.96%
Cc1csc(SCC(=O)Nc2cccc(S(=O)(=O)N3CCOCC3)c2)n1 | -6.13%
O=C(NCc1ccc(-c2nc3ccccc3s2)cc1)c1cc2ccccc2o1 | -1.71%
O=C1CCN(CCCc2ccccc2)CCN1[C@H](CO)Cc1ccccc1 | -40.6%
Cc1cc(C)c(S(=O)(=O)Nc2ccc(OCC(=O)O)cc2)c(C)c1 | 6.93%
COc1ccc(Cl)cc1NC(=O)c1noc(C)c1[N+](=O)[O-] | -29.5%
Cc1cccn2c(=O)c3cc(C(=O)NCc4ccco4)c(=N)n(CCOCCO)c3nc12 | -74.9%
CCCCC[C@H]1CN(Cc2ccccc2)C(=O)[C@@H]1CC(=O)NCc1ccc(OC)cc1 | -56.4%
N=c1c(C(=O)NCc2ccco2)cc2c(=O)n3ccccc3nc2n1C1CCCC1 | -77%
COc1ccc(C(=O)N/C(=C\c2ccc3c(c2)OCO3)C(=O)N2CCOCC2)cc1 | 19.6%
Cc1ccccc1C(=O)OC1CCN(C)CC1.Cl | 6.06%
COc1ccc(Nc2nc(NCCCN3CCOCC3)nc(N)c2[N+](=O)[O-])cc1 | -22%
O=C(NCCO)/C(=C\c1cccs1)NC(=O)c1cccs1 | 18.7%
COc1ccccc1N1CCN(/N=C\C(Br)=C\c2ccccc2)CC1 | 10.2%
CN(C)C/C=C(/c1ccc(Br)cc1)c1cccnc1.Cl | -71.5%
CCOC(=O)c1ccc(NC(=S)N(Cc2cccnc2)Cc2ccco2)cc1 | -53.2%
O=C(C1CC1)N1CCc2cc(Br)cc(S(=O)(=O)N3CCCCCC3)c21 | -16.5%
Cc1ccc(NC(=O)COC(=O)COc2ccc3ccc(=O)oc3c2)cc1[N+](=O)[O-] | 3.51%
COc1ccc(N2CCN(C3CCCN(Cc4ccccc4OCCO)C3)CC2)cc1 (stereo not shown) | -24.1%
O=C(Nc1ccccc1C(=O)N1CCCCC1)c1ccccc1C(F)(F)F | 27.6%
CN(C)S(=O)(=O)c1ccc(N2CCCC2)c(C(=O)Nc2ccccc2OC(F)F)c1 | -54.2%
O=C(c1ccc2c(c1)OCO2)C1CCCN(C(=O)C2CCOCC2)C1 (stereo not shown) | 7.74%

SMILES | hERG current change (%, negative = inhibition) at 10uM
O=C(COC(=O)c1cccc(F)c1)NC1CC1 | 41.8%
O=[N+]([O-])c1ccc(S(=O)(=O)Nc2ccc(-c3ccc(N4CCCC4)nn3)cc2)cc1 | -8.67%
O=C(NCCN1CCN(C(=O)c2cc3ccccc3oc2=O)CC1)c1cc2ccccc2oc1=O | -15.9%
O=C(N/N=C/c1cccc([N+](=O)[O-])c1O)C(O)(c1ccccc1)c1ccccc1 | 8.16%
CCCSCCCNC(=O)Cn1cc2c(n1)CCC(C)C2 (stereo not shown) | -12.8%
Clc1ccc(CSc2nnc(-c3ccncc3)o2)cc1 | -11.5%
C/C=C(\C)C(=O)NCCN1C2=NC[C@@H](Cc3ccccc3)N2C[C@@H]1Cc1ccc(OC)cc1 | -60.3%
CCOc1ccccc1-n1c(SCC(=O)Nc2nccs2)nnc1-c1ccoc1C | -5.08%
CCC1(C)Cc2c(sc3nc(SC)n(Cc4ccccc4)c(=O)c23)CO1 (stereo not shown) | 6.63%
COc1cc(OC)cc(C(=O)N2CCC(N3CCCCCC3)CC2)c1 | -5.77%
CCOC(=O)N1CCC(NC(=O)CCC(=O)N2CCOc3ccccc32)CC1 | 8.3%
Cn1c(=O)[nH]c(=O)c2c1nc(NC1CCCC1)n2Cc1ccccc1 | 15.8%
Cc1cccc2cc3c(NC(=O)CC(C)C)nn(C)c3nc12 | 10.2%
CC(C)(O)C#Cc1ccc(C(=O)Nc2ccc3c(c2)OCO3)s1 | 22.7%
Cc1cccc(C(=O)O/N=C(\N)Cc2ccc([N+](=O)[O-])cc2)c1 | -64.3%
CC(C)Oc1ccc(C(CC(=O)O)NC(=O)c2cccs2)cc1 (stereo not shown) | -2.74%
COc1cccc(CNCC(O)COc2ccc(C(=O)c3ccccc3)cc2)c1 (stereo not shown) | -34.7%
CC(=O)C[C@H]1c2ccccc2S(=O)(=O)N1c1ccccc1 | 23%
CCn1c(SC/C=C/c2ccccc2)nnc1-c1cccs1 | -66.3%
O=C(CSc1ccc2nnc(-c3cccnc3)n2n1)Nc1ccccc1C(F)(F)F | -33.3%
O=C(O)c1ccc(NS(=O)(=O)c2ccc(N3CCCC3)c([N+](=O)[O-])c2)cc1 | 11.3%
O=C(Cc1cccc2ccccc12)N1CC[C@@]2(O)CCCC[C@H]2C1 | 12.5%

SMILES | hERG current change (%, negative = inhibition) at 10uM
Cc1nn(CC(=O)N2CCCCCC2)c(=O)c2cc3occc3n12 | 14.6%
COc1ccc(C(CCN(Cc2ccc(OC)c(OC)c2)C(C)=O)C(C)C)cc1 (stereo not shown) | -52.3%
CCOC(=O)c1ccc2ncc(C(=O)OCC)c(NCCCN3CCOCC3)c2c1 | -47.3%
O=C(CCc1nnc2ccc(NCc3ccc(F)cc3)nn12)N1CCC2(CC1)OCCO2 | -0.229%
O=C(CCCNC(=O)/C(=C/c1ccccc1F)NC(=O)c1ccccc1)OCc1ccccc1 | -5.02%
Cc1cc(-c2nn(-c3ccccc3F)cc2CN2CCCC(CO)C2)c(C)s1 (stereo not shown) | -7.33%
O=c1cc(CCl)nc2sc3ccccc3n12 | 8.04%
Cc1ccc(-n2nc3c(=O)n(CC(=O)NC(C)CCc4ccccc4)nc(C)c3c2C)cc1 (stereo not shown) | 6.77%
O=S(=O)(Nc1cccc(-n2cnnn2)c1)c1ccccc1C(F)(F)F | 12%
C=CCn1c(SCc2ccc(C(=O)OC)cc2)nnc1-c1sc(N)nc1C | -8.5%
O=S(=O)(c1ccc(Oc2ccc(S(=O)(=O)N3CCOCC3)cc2)cc1)N1CCOCC1 | 9.29%
O=C(CSc1c(Cl)cccc1Cl)N1CCC(c2nc3ccccc3s2)CC1 | -0.729%
Cc1ccccc1-n1nc(C)c2c1N=C1C(Cl)=CC(Cl)=CN1C2c1ccc(C(=O)O)cc1 (stereo not shown) | 11.9%
CC(Sc1nnc(N)s1)C(=O)NCc1ccc2c(c1)OCO2 (stereo not shown) | 0.709%
O=S(=O)(NCc1ccccn1)c1cc(OCC(F)(F)F)ccc1OCC(F)(F)F | -69.9%
COc1ccc(CN(C)CC2CCCN(CCc3ccc(F)cc3)C2)c(OC)c1OC (stereo not shown) | -74.8%
O=C(NCc1ccco1)c1cc(-c2ccncc2)nc2ccccc12 | -18.5%
NC(=O)c1ccsc1NC(=O)COC(=O)c1ccc(Cl)c(N)c1 | -3.1%
Cc1cc(/C=C(\C#N)C(=O)O)c(C)n1CCC(C)C | 10.5%
CCOC(=O)c1[nH]c2ccc(OC)cc2c1NC(=O)CN1CCc2ccccc2C1 | -12.4%
